# From PubChem BioAssay (NCATS)
# Records with an inconclusive call do not appear. Entries that show only a call come without a potency. Calls of active or inactive are those of the source. Calls come from the whole dose curve; as a rule, active = well fitted inhibition curve with a large enough effect; inconclusive = small, poorly fitted or top-dose-only effect; inactive = no such curve, though single readings can be large or run the other way.
# Test system: Zika virus NS2B-NS3 protease (unlinked complex)
# Experiment: Primary screen GU Rhodamine qHTS for Zika virus inhibitors: Unlinked NS2B-NS3 protease assay (AID 1347159); note: nearly all actives have a fitted effect of over 60% in size
# Conditions: Recombinant ZIKV NS2B-NS3 protease, Rhodamine110 substrate fluorescence; series mostly up to 107 µM
# Excerpt: Avindra Nath, Ph.D., National Institute of Neurological Disorders and Stroke (NINDS), Bethesda, MD
# Radhakrishnan Padmanabhan, Ph.D., Georgetown University (GU), Washington D.C.
# Zika Virus causes congenital defects, including microcephaly and is associated with Guillain-Barre syndrome, eningoencephalitis and myelitis in infected adult. […] Using a target-based approach, we hope to establish a screening paradigm to uncover novel, cell-active NS2B-NS3 protease (Zika Virus) specific inhibitors from NCATS' collection of small molecules using qHTS.
# Four assay panel was created to identify potential Zika Virus inhibitors. Namely, (1) GU unlinked NS2B-NS3 AMC tagged protease qHTS, (2) GU unlinked NS2B-NS3 Rhodamine tagged protease qHTS, (3) NINDS linked NS2B-NS3 AMC tagged protease qHTS, (4) NINDS linked NS2B-NS3 Rhodamine tagged protease qHTS. Active compounds were re-acquired and re-screened to confirm inhibition. Inhibitors were further screened against various confirmatory and counterscreens in dose response format.
# Early Translation Branch (ETB)
# National Center for Advancing Translational Sciences (NCATS), Rockville, MD
# National Institute of Health (NIH), Bethesda, Maryland
# Padmanabhan lab provided the NS2B hydrophilic domain and NS3 protease domain in a noncovalent complex used for the unlinked assay. Control compound aprotinin is obtained from Thermo Scientific (#78432; Waltham, Massachusetts). Rhodamine110 substrate ([N-Cbz]-Nle-Lys-Arg-Arg-Rhod110-Arg-Arg-Lys-Nle-[N-Cbz]) was purchased from either Genscript or Bachem.
# 1536-well Protease (Rhodamine110 Substrate) Assay:
# Briefly, 3 microL of enzyme (25 nM final concentration), in assay buffer (10 mM Tris-HCl pH 8.0 with 0.01% Tween 20) were dispensed into a 1,536-well solid-bottom black plate (Greiner Bio One, Monroe, NC). Twenty-three nL of compounds (final concentration range 7.28 nM to 114 microM) or control Aprotinin (final concentration range 3.47 nM to 114 microM) were transferred via Wako Pin-tool (Wako Automation, Richmond, VA). Samples were incubated (room temperature, protected from light) for 15 minutes followed by a 1 microL Rhodamine110 substrate addition (1.5 microM final concentration). Plates were then immediately read on a ViewLux High-throughput CCD imager (PerkinElmer, Waltham, MA) equipped with FITC fluorescence optics (480(20) nm excitation, 540(25) nm emission), then incubated (room temperature, protected from light) for 15 minutes (~15% conversion). The change in fluorescence intensity over the 15-minute reaction period was normalized against no-inhibitor and no-enzyme controls and the resulting percent inhibition data were fitted to a 4-parameter Hill equation. Aprotinin was used as intraplate control.
# Potency is the fitted concentration of half-maximal effect.
row,Structure (SMILES),Potency
1,CC(C)c1cc2c(c(O)c1O[C@@H]1O[C@H](CO)[C@@H](O)[C@H](O)[C@H]1O)CC1(O)CCC(O)C(C)(C)C1CC2 (stereo not given in full),20 µM (active)
2,CC1=CC(=O)CC(C)(CO[C@@H]2O[C@H](CO)[C@@H](O)[C@H](O)[C@H]2O)C1(O)/C=C/C(C)=C/C(=O)O (stereo not given in full),inactive
3,C[C@@H]1O[C@@H](O[C@H]2[C@H](OC(=O)C34CCC(C)(C)CC3C3=CCC5C6(C)CC(O)C(O[C@@H]7O[C@H](CO)[C@@H](O)[C@H](O)[C@H]7O)C(C)(C(=O)O)C6CCC5(C)C3(CO)CC4)O[C@H](C)[C@H](O)[C@@H]2O)[C@H](O)[C@H](O)[C@H]1O[C@@H]1OC[C@@H](O)[C@H](O)[C@H]1O (stereo not given in full),inactive
4,O=C(O[C@H]1[C@@H]2C=CO[C@@H](O[C@@H]3O[C@H](CO)[C@@H](O)[C@H](O)[C@H]3O)[C@@H]2[C@@]2(CO)O[C@@H]12)c1ccc(O)c(O)c1,inactive
5,CCOc1cc2ncc(C#N)c(Nc3ccc(OCc4ccccn4)c(Cl)c3)c2cc1NC(=O)/C=C/CN(C)C,inactive
6,CC1(C)CC[C@]2(C(=O)O)CC[C@]3(C)C(=CCC4[C@@]5(C)C[C@H](O)[C@H](O[C@@H]6OC[C@H](O)[C@H](O)[C@H]6O)[C@@](C)(CO)C5CC[C@]43C)[C@@H]2C1 (stereo not given in full),inactive
7,CC1=CCC2C(C)(CO)CCCC2(CO)C1CO (stereo not given),15.8 µM (active)
8,OC[C@H]1O[C@@H](n2cnc3c(NCc4ccc(O)cc4)ncnc32)[C@H](O)[C@@H]1O,inactive
9,CCCC(N[C@@H](C)C(=O)N1[C@H](C(=O)O)C[C@@H]2CCCC[C@@H]21)C(=O)OCC (stereo not given in full),inactive
10,Nc1ncnc2c1ncn2[C@H]1CCCO1,inactive
11,COc1cc(-c2cccc(O)c2)cc2c1OCO2,35.5 µM (active)
12,O=C(c1ccc(F)cc1)C1CCN(CCn2c(=O)nc3n(c2=O)CCCC3)CC1,inactive
13,C=C1CCC2(OC1)OC1CC3C4CC=C5CC(O)CC(O[C@@H]6OC[C@@H](O)[C@H](O)[C@H]6O)C5(C)C4CCC3(C)C1(O)C2C (stereo not given in full),inactive
14,Cc1[nH]cnc1C1CCN(c2nc3cccc4c3n2CCC4=O)CC1,inactive
15,CC1CC(=O)C2=C(O1)OC1(C)CCC3C(C)(C)C=CC(=O)C3(C)C1C2 (stereo not given),28.2 µM (active)
16,C=CC(C)(CC/C=C(\C)CC/C=C(\C)CC(O)/C=C(\C)C(=O)O)O[C@@H]1O[C@H](CO)[C@@H](O)[C@H](O)[C@H]1O[C@@H]1O[C@H](CO)[C@@H](O)[C@H](O)[C@H]1O (stereo not given in full),inactive
17,CC(C)C1=CC2=CCC3[C@](C)(CCC[C@@]3(C)C(=O)O)C2CC1O (stereo not given in full),inactive
18,CNC(=O)O[C@H]1COc2ccc(N3CCN(C4COC4)CC3)cc2[C@@H]1NC(=O)c1ccc(F)cc1,inactive
19,CC1=C2CC3OC3(C)CCC3OC3(C)CC2OC1=O (stereo not given),inactive
20,CC(C)(O)c1ccc2c(c1)C(=O)CC1[C@](C)(CO)CCC[C@]21C (stereo not given in full),31.6 µM (active)

row,Structure (SMILES),Potency
1,CC1(C)CC(=O)N(CCCCN2CCN(c3ncccn3)CC2)C(=O)C1,inactive
2,C=CCc1ccc(O[C@@H]2O[C@H](CO)[C@@H](O)[C@H](O)[C@H]2O)c(OC)c1,12.6 µM (active)
3,C=C1C2=CC(O)C(C)C1(C)CC/C(C)=C/CCC1(C)OC1C2=O (stereo not given),inactive
4,C=CC1(C)CC(OC(=O)C(=C)C(O)COC(C)=O)C(C(=C)C(=O)OC)C(O)C1C(=C)CO (stereo not given),inactive
5,CC(C)C(C#N)O[C@@H]1O[C@H](CO[C@@H]2OC[C@](O)(CO)[C@H]2O)[C@@H](O)[C@H](O)[C@H]1O (stereo not given in full),inactive
6,COC(=O)C1=CO[C@@H](O[C@@H]2O[C@H](CO)[C@@H](O)[C@H](O)[C@H]2O)[C@@H]2[C@@](C)(O)[C@@H](O)C[C@]12O,inactive
7,CC1(C)CC2C(O)C3=C(CC(C)(O)C2C1)C(=O)OC3O (stereo not given),inactive
8,Cc1c(CN(C)C(=O)/C=C/c2cnc3c(c2)CCC(=O)N3)oc2ccccc12,inactive
9,COC1C2=C(COC2=O)C2(C)CCCC(C)(CO)C2C1OC(=O)c1ccccc1 (stereo not given),inactive
10,CCCOc1ccn2c(C(C)=O)cc(-c3ccccc3S(C)(=O)=O)c2c1,inactive
11,C/C=C/C=C/C=C/C(=O)O[C@@H]1[C@@H](OC)C2=C(C(=O)N(C(C)C(=O)O)C2)[C@@]2(C)CCCC(C)(C)[C@H]12 (stereo not given in full),7.94 µM (active)
12,CCOC(=O)[C@H](CCc1ccccc1)CC1(C(=O)N[C@H]2CCc3ccccc3N(CC(=O)O)C2=O)CCCC1,inactive
13,C(#Cc1cccc(CN2CCOCC2)c1)CCN1CCCCC1,inactive
14,CC(=O)OCC(=O)O[C@@H]1[C@H]2[C@@H](OC(=O)c3ccccc3)[C@@H](C)C[C@]2(O)[C@H](OC(C)=O)C2(C)[C@H]3CC(C)(C)C(=O)[C@@H]3CC1(OC(C)=O)[C@@H]2OC(C)=O (stereo not given in full),inactive
15,CC1(C)O[C@]23C[C@H]1C[C@H](OC(=O)c1ccoc1)[C@]2(C)[C@@H](OC(=O)c1ccoc1)CCC3(C)O (stereo not given in full),inactive
16,CC1(C)CCC(C)(C)c2cc3c(cc21)Sc1ccccc1N=C3c1ccc(C(=O)O)cc1,2.51 µM (active)
17,N[C@H]1C[C@H]1c1ccc(-c2cccc(O)c2)cc1,inactive
18,C/C=C(/C)C(=O)O[C@H]1C=C(C)C[C@H](OC(=O)c2ccc(O)cc2)C2[C@](O)(C(C)C)CC[C@@]21C (stereo not given in full),inactive
19,CC(=O)OC[C@@]12[C@H](O)C[C@]3(C)C(=CCC4[C@@]5(C)CC[C@H](O[C@@H]6O[C@H](C(=O)O)[C@@H](O[C@@H]7O[C@H](CO)[C@@H](O)[C@H](O)[C@H]7O)[C@H](O)[C@H]6O[C@@H]6O[C@H](CO)[C@@H](O)[C@H](O)[C@H]6O)[C@](C)(CO)C5CC[C@]43C)[C@@H]1CC(C)(C)[C@@H](OC(C)=O)[C@@H]2O (stereo not given in full),inactive
20,CC(C#N)C(C)O[C@@H]1O[C@H](CO)[C@@H](O)[C@H](O)[C@H]1O (stereo not given in full),inactive
